# This is a sample that favours compounds with a hit; in the whole collection about 2.2% have one here.
# Abeta yeast res = compounds reversing amyloid beta toxicity in yeast | yeast expressing A-beta42, growth rescue, OD600, 48 h; response scale: 0% DMSO, 100% iron-clioquinol control | Potency, µM (top dose mostly 46.1 µM), hits mostly activators | 410,000 tested, 0.063% active; further: nearly all actives have a fitted effect of over 55% in size
#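 Yeast A-beta toxicity model in growth medium with pinned compounds, 48 h at 30 C; growth read as absorbance at 600 nm. Normalized to FeCl3/clioquinol equimolar mix (positive) and DMSO (negative).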
# aSyn yeast inh = inhibitors of alpha-synuclein toxicity in yeast; Yeast expressing alpha-synuclein, growth rescue, BacTiter-Glo, 24 h; Potency, µM (doses to about 46.1 µM), without a hit: at the top dose growth rescue (activation), most hits filed as activators; 370,000 tested, 0.14% active; further: % of control where 0% means no effect; nearly all actives have a fitted effect of over 65% in size
#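 Readout is rescue of growth in alpha-synuclein-expressing yeast, so inhibitors of toxicity appear as activators. Growth after 24 hr at 30 deg C in galactose medium is quantified by luminescence.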
# TDP43 rescue = TDP-43 toxicity inhibition in yeast | 410,000 tested, 1.8% active | TDP-43 expressing yeast growth rescue, BacTiter-Glo, 24 h | Potency, µM (top dose mostly 46.1 µM), inactives show at the highest dose growth rescue (activation), usual class: activators | AID 652104; further: % of control where 0% means no effect; nearly all actives have a fitted effect of over 50% in size
#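 Readout is BacTiter-Glo luminescence of cell growth, so inhibitors register as activators. TDP-43-expressing yeast at OD600=0.02 in galactose medium, after raffinose pregrowth to mid-log, were incubated with compound for 24 hr at 30 deg C.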
# Mito fusion yeast = blocks mitochondrial division or promotes mitochondrial fusion | 320,000 tested, 0.23% active | Potency, µM (doses to about 46.1 µM), for the others: at the top dose growth rescue (activation), most hits filed as activators | AID 485298 | S. cerevisiae fusion-defective mutant growth rescue, CellTiterGlo 48 h; further: % of control where 0% means no effect; nearly all actives have a fitted effect of over 45% in size
#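 Yeast fusion mutant, YPEG (non-fermentable carbon), compound, 48 h at 37C non-permissive; CellTiterGlo added, 10 min RT, luminescence read. Rescued growth = division inhibition.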
# FUS yeast rescue = rescues growth of FUS-expressing yeast | S. cerevisiae FUS-expressing, growth rescue, OD600, 24 h | Potency, µM (highest dose often 76.6 µM), usual class: activators | 390,000 tested, 0.24% active | AID 1347120;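 further: plate controls were DMSO vehicle for no effect and reference control for full effect; nearly all actives have a fitted effect of over 55% in size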
#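 Quantitative HTS measuring growth restoration of FUS-toxic yeast. Galactose-induced cells (OD 0.005) were exposed 24hr at 30C to compounds at several concentrations, then absorbance at 600 nm was recorded.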
# Starred values were filed as active, the others as inactive; i = inactive; ? = inconclusive; . = no result given. The call rests on the fitted dose curve; in most records, active means well fitted curve in the direction sought with a large enough effect; inconclusive means small, poorly fitted or top-dose-only effect, or another doubt; inactive means no such curve, though single readings can be large; an effect the other way counts as inactive or inconclusive. Potency means the concentration at half of the fitted maximal effect.
SMILES,Abeta yeast res,aSyn yeast inh,TDP43 rescue,Mito fusion yeast,FUS yeast rescue
COc1ccc(C(=O)NC(c2ccccc2Cl)c2cc(Cl)c3cccnc3c2O)cc1 (configuration not stated),i,15.8µM*,?,.,i
CC[C@]12c3[nH]c4ccc(OC)cc4c3CCN1C(=O)C(CC(=O)NC/C=C(\C)CCC=C(C)C)C[C@@H]2C(=O)N1CCN(C(=O)C2CC2)CC1 (some centres not stated),i,0.6%,4.0%,.,?
CC(C)N(C(=O)[C@H]1C[C@H](CC(=O)NCc2cccc(C(F)(F)F)c2)C(=O)N2CCc3c([nH]c4ccc(Cl)cc34)[C@]12C)C(C)C,i,?,35.5µM*,.,i
CCOC(=O)CSc1nnc(CNc2ccc(Cl)cc2)n1-c1ccccc1,i,27.4%,?,4.3%,i
Cc1ccc(S(=O)(=O)Nc2ccc3c(c2)C(=O)N([C@H](C)CO)C[C@H](C)[C@H](CN(C)C(=O)Nc2cccc4ccccc24)OCCCC[C@@H](C)O3)cc1,i,6.5%,?,.,12.6µM*
CC(C)C[C@H]1CN(CCCC[C@@H]2CNC(=O)C(=O)N2Cc2ccccc2)C(=O)C(=O)N1CC1CCCCC1,i,?,20.7%,.,i
C[C@@H](C(=O)NCCc1ccccc1)N1C(=O)N2CCc3c([nH]c4ccccc34)[C@@]2(C)C1=O,i,?,35.5µM*,-4.5%,i
Cc1cccc(OCC(=O)Nc2ccc3c(c2)OCCO3)c1,i,-2.2%,17.8µM*,9.9%,i
CCS(=O)(=O)c1ncc(Cl)c(C(=O)Nc2ccccc2)n1,i,.,11.2µM*,.,i
COc1ccc(CC(=O)Nc2ccc(S(=O)(=O)N3CCC(C)CC3)cc2)c(OC)c1,i,29.3%,0.0%,19.7%,i
CC[C@]12c3[nH]c4ccccc4c3CCN1C(=O)C(CC(=O)NC/C=C(\C)CCC=C(C)C)C[C@@H]2C(=O)N1CCN(C(=O)C2CC2)CC1 (some centres not stated),i,-10.5%,0.0%,.,17.8µM*
C[C@@H]1CN([C@@H](C)CO)C(=O)CCCn2nncc2CO[C@H]1CN(C)S(=O)(=O)c1cccc(C#N)c1,i,3.3%,0.0%,.,i
Cc1cc(NC(=O)c2ccc(C#N)cc2)n(-c2ccccn2)n1,?,-12.1%,-10.7%,-3.7%,i
O=C1N(Cc2ccccc2Cl)c2ccccc2C1(O)c1c[nH]c2ccccc12 (configuration not stated),i,.,15.8µM*,.,?
O=S(=O)(Nc1ccc2cn[nH]c2c1)c1ccc(Cl)cc1,i,-2.2%,-1.0%,26.1%,i
CC(C)N(C(=O)[C@H]1C[C@H](CC(=O)NCc2ccco2)C(=O)N2CCc3c([nH]c4cc(-c5ccco5)ccc34)[C@]12C)C(C)C,i,?,12.6µM*,.,?
Cc1ccc(F)c(S(=O)(=O)NC(=O)C2(C)CCN2C(=O)Cc2ccsc2)c1 (configuration not stated),i,-0.6%,7.3%,.,i
Cc1cccc(C)c1OCC(=O)Nc1ccc2c(c1)OCCO2,i,0.0%,14.1µM*,0.0%,i
Cc1cccc(NCc2nc3ccccc3n2Cc2ccccc2)c1,?,0.0%,15.8µM*,7.1%,i
Cc1ccc(-n2nnnc2SCC(=O)NCCc2ccccc2)cc1C,i,.,22.4µM*,.,i
COc1ccc(CCn2c(N)c(C(=O)NCc3ccco3)c3nc4ccccc4nc32)cc1,i,21.2%,17.9%,14.3%,.
COC(=O)c1c(NC(=O)CS(=O)(=O)c2ccccc2)sc(C)c1C,i,9.6%,?,10.9%,i
COc1cc(/C=N/NC(=S)NC2CC3C=CC2C3)cc(OC)c1OC (configuration not stated),?,-5.9%,21.7%,5.2%,i
Cc1nc2c(-c3ccccc3)c(C)nn2c(C)c1CCC(=O)N1CCN(c2ccccc2)CC1,i,.,12.6µM*,.,i
CC(C)(C)OC(=O)N1CCC(c2c(C(=O)N3CCCCC3)cnn2-c2ccc(F)cc2)CC1,i,.,17.5%,.,i
SMILES,Abeta yeast res,aSyn yeast inh,TDP43 rescue,Mito fusion yeast,FUS yeast rescue
O=C(Cc1ccccc1F)Nc1nc(-c2ccc(F)cc2)cs1,i,-6.6%,12.6µM*,13.6%,i
CCc1noc(C)c1C(=O)N1CCN(S(=O)(=O)c2ccccc2C(F)(F)F)CC1,i,7.8%,6.3%,-1.4%,i
Cc1ccccc1COC(=O)c1ccc(-c2nnn(Cc3ccccc3F)n2)cc1,i,.,2.3%,.,i
N#C/C(=C\c1cccs1)Sc1nc2ccccc2s1,i,-6.4%,?,?,.
Cc1ccccc1NC(=S)c1nc2ccccc2[nH]1,?,15.3%,17.8µM*,9.6%,i
O=C(c1cc([N+](=O)[O-])ccc1N1CCOCC1)N1CCN(c2ccccc2)CC1,.,.,.,-0.9%,.
CC1(C)CC(=O)C(N=Nc2cc(Cl)c(Cl)c(Cl)c2)=C(O)C1,i,6.1%,7.5%,0.3%,i
Cc1cccc(CCNC(=O)c2cnc3c(C)cccn3c2=O)c1,i,.,28.2µM*,.,i
Cc1ccc(NC(=O)C(Cc2ccccc2)n2cccc2)cc1 (configuration not stated),i,2.1%,14.1%,10.2%,i
CC(C)c1ccc(O)c(NC(=S)NC(=O)c2cccnc2)c1,?,0.8%,26.6%,0.2%,i
Cc1ccc(CSc2nc(=O)c3c(C)cc(C)nc3n2C2CC2)cc1,i,.,3.16µM*,.,?
COc1cc(C=CC(=O)c2ccccc2)cc(OC)c1OC,i,?,14.1µM*,.,i
Cc1ccc(Cc2c(-c3ccc(Br)cc3)nc3ccc(Cl)cn23)cc1,i,0.0%,25.6%,.,i
CCc1ccc(NC(=O)Cn2c(=O)n(Cc3ccco3)c(=O)c3oc4ccccc4c32)cc1,i,.,6.7%,.,i
O=C(CSc1ccc2c(c1)OCCO2)Nc1ccc(Br)cn1,i,1.5%,12.6µM*,-4.4%,i
Cc1cc(S(=O)(=O)Nc2ccc3cn[nH]c3c2)c(C)cc1Cl,i,15.1%,-8.8%,11.2µM*,i
COc1ccc(-c2csc(C(O)c3ccc(OC)cc3)n2)cc1 (configuration not stated),i,?,?,.,i
CS/C(N)=N/C(=S)Nc1cccc(Cl)c1,12.6µM*,4.2%,?,1.6%,i
Clc1ccc2[nH]c(-c3ccccc3)cc2c1,?,-16.4%,11.2µM*,-2.4%,i
O=C(COc1ccc(-c2ccccc2)cc1)Nc1cccnc1,i,-8.7%,22.4µM*,?,i
OCC[C@@H]1C[C@H](O)[C@@H](O)[C@@]2(OCCCc3cc(Cl)ccc32)O1,i,-8.2%,20.8%,.,i
COc1ccc(C(=O)Nc2cccc(-c3cn4ccsc4n3)c2)c(OC)c1,i,.,5.01µM*,.,?
O=c1[nH][nH]c2c1[C@H](c1ccc(Cl)cc1)O[C@H](C1CCCC1)C2,i,0.7%,17.8µM*,.,i
